According to PubChem BioAssay (EPA / NIEHS):
Activity calls are given as the source filed them. How the source made its calls: active means hit-call score of the fitted dose curve at least 0.9, where 1 is the maximum; inactive means score below 0.9.

Experiment: ATG_SREBP_CIS: Attagene CIS-FACTORIAL HepG2 Assay for human Sterol Regulatory Element Binding (SREBP) (AID 2282962)
Conditions: HepG2 Attagene cis-factorial SREBP reporter, mRNA; actives raise or lower the signal
In short: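 Transfected HepG2 (cis-regulated reporter library, endogenous TFs) → compound 24 h → total RNA → oligo(dT) RT → reporter-specific PCR → FAM primer extension, HpaI cut → CE fluorescence. Fit bidirectional vs DMSO.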

SMILES	outcome	AC50
CCOc1ccccc1OCC	inactive	–
c1ccc2[nH]ccc2c1	inactive	–
CC(=O)O[C@H](CC(=O)[O-])C[N+](C)(C)C	inactive	–
CCN(CC)c1ccc(C(=C2C=CC(=[N+](CC)CC)C=C2)c2ccc(S(=O)(=O)O)cc2S(=O)(=O)[O-])cc1	inactive	–
CCCCCCCCCCCCCOS(=O)(=O)O	inactive	–
[Ca+2]	inactive	–
c1cc(C(c2ccc(OCC3CO3)cc2)c2ccc(OCC3CO3)cc2)ccc1OCC1CO1 (stereo unspecified)	–	26.3 µM (active)
CCn1c2ccccc2c2cc(N)ccc21	–	27.3 µM (active)
C=C[C@@H](C)CCC=C(C)C	inactive	–
O=C(O)CN(CCN(CC(=O)O)CC(=O)O)CCN(CC(=O)O)CC(=O)O	inactive	–
COC(=O)OC	inactive	–
Cc1c(Cl)c(=O)oc2cc(O)ccc12	–	120 µM (active)
O=Cc1ccc(F)cc1	inactive	–
C=C(C)C(=O)O	inactive	–
CC(C)OP(=O)(CP(=O)(OC(C)C)OC(C)C)OC(C)C	inactive	–
CCCCOCCOCCOCCOCCO	inactive	–
COc1ccc(Nc2ccccc2)c(C)c1	inactive	–
CCCC(C)C=O (stereo unspecified)	inactive	–
CC(=O)Nc1ccccc1O	inactive	–
COc1cc(C(C)(C)C)c(O)c(C(C)(C)C)c1	inactive	–
CCCC(=O)C(C)=O	inactive	–
O=C(O)c1cn(C2CC2)c2cc(N3CCNCC3)c(F)cc2c1=O	inactive	–
Cc1ccc2ccccc2n1	inactive	–
CC(C)=CCCC(C)=CCCC(C)=CCO	–	41.4 µM (active)
O=C(Nc1ccccc1)c1cc([N+](=O)[O-])ccc1Cl	inactive	–
N#Cc1ccccc1	inactive	–
